# The list is not random: actives were taken first. Their share in the collection is about 3.2%.
# MARV entry inh: blocks Marburg virus binding to or entry into cells; Marburg virus pseudotyped entry inhibition, cell reporter; 1.8% of 300,000 active; Potency, µM (top dose mostly 37.8 µM), inactives show at the highest dose activity change, negative = inhibition, actives largely listed as inhibitors; calls by dose curve; tested in HEK293 cells
# FMDV antiviral: antivirals against foot and mouth disease virus. FMDV antiviral cell-based qHTS. AID 1159524. Potency, µM (highest dose often 57.9 µM), inactives show at the top dose activity change, negative = inhibition, usual class: inhibitors. 1.2% of 410,000 active; calls by dose curve; tested in HEK293T cells; further: read-out not given here; nearly all actives have a fitted effect of over 45% in size
# Lassa entry inh: Lassa virus entry inhibition; Lassa virus pseudotype entry inhibition, cell reporter; Potency, µM (highest dose often 37.9 µM), for the others: at the top dose activity change, negative = inhibition, actives largely listed as inhibitors; 1.2% of 300,000 active; AID 540256; calls by dose curve; tested in HEK293 cells; further: nearly all actives have a fitted effect of over 50% in size
# Vaccinia Venus: vaccinia inhibition (Venus reporter) | Vaccinia virus Venus reporter expression, fluorescence | Potency, µM (highest dose often 36.5 µM), without a hit: at the highest dose activity change, negative = inhibition, most hits filed as inhibitors | 0.46% of 330,000 active; calls by dose curve; tested in A549 cells; further: nearly all actives have a fitted effect of over 30% in size
# Vaccinia mCherry: inhibitors of vaccinia virus infection (mCherry reporter signal). Potency, µM (top dose mostly 36.5 µM), for inactives: top-dose activity change, negative = inhibition, usual class: inhibitors. Vaccinia virus mCherry reporter infection, fluorescence. 0.63% of 310,000 active. AID 720579; calls by dose curve; tested in A549 cells; further: nearly all actives have a fitted effect of over 35% in size
# The depositor's hits bear a star; i = inactive; ? = inconclusive; nt = not tested or not shown; [ ] = another dose, or the depositor's remark. On the % scale 0 is the no-effect control and ±100 the full control effect; potency means the concentration at half of the fitted maximal effect.
SMILES,MARV entry inh,FMDV antiviral,Lassa entry inh,Vaccinia Venus,Vaccinia mCherry
CCOc1ccc(NC(=S)N(CCc2c(C)[nH]c3ccc(C)cc23)Cc2ccncc2)cc1,2.3µM*,4%,-9%,-15%,-7%
CC1=CC(=O)C=C(C)C1=NOS(=O)(=O)c1ccccc1,?,14µM*,10µM*,-21%,-26%
O=C(NCCc1ccccc1)C(=O)NCC1CCCN1S(=O)(=O)c1ccccc1 (stereo not given),11µM*,-19%,?,?,?
CC(OC(=O)CCc1cc(C(C)(C)C)c(O)c(C(C)(C)C)c1)C(=O)NC1CC1 (stereo not given),?,13%,?,-18%,13µM*
CC[C@]1(c2ccccc2OC)ON(c2ccccc2C(F)(F)F)C1=O,nt,22µM*,nt,?,-23%
N#C[C@H](C(=O)NC1CC1)c1nc2ccccc2nc1N1CCN(C/C=C\c2ccccc2)CC1,0%,nt,nt,nt,nt
COc1ccc(C2C(=O)N(C3CCCCCC3)CC(=O)N2Cc2ccc(C)cc2)cc1OC (stereo not given),nt,-18%,-26%[46.1 µM],-7%,-1%
N[C@@H](Cc1c[nH]c2ccccc12)c1nnc(SCc2ccccc2F)o1,?,-3%,-11%,nt,nt
Nc1nnc(CCS(=O)(=O)c2cc(Cl)ccc2Cl)s1,-6%,-9%,1%,-6%,-1%[1.46 µM]
N[C@@H](C(=O)O)c1ccc(C(=O)O)c(C(=O)O)c1,nt,-11%,nt,-12%,i
O=C(Nc1cccc(S(=O)(=O)N2CCCC2)c1)c1ccco1,nt,-19%,nt,nt,nt
COc1ccccc1C1CN(CCNC(=O)[C@@H]2CSC(=O)N2)Cc2ccccc2O1 (stereo not given in full),nt,58%,nt,-7%,-8%
CN=c1sc2ccccc2n1C[C@@H](O)COCc1ccco1,0%[46.1 µM],nt,nt,nt,nt
C=C1C=C(C(F)F)n2ncc(C(=O)NC(C)CC)c2N1 (stereo not given),nt,nt,nt,-14%,-5%
O=C(O)c1ccc(Nc2cc(Cl)c3nonc3c2[N+](=O)[O-])cc1,29%[46.1 µM],40µM*,12%,-3%,-2%
O=C1S/C(=C\C=C\c2ccco2)C(=O)N1c1ccc(O)cc1,21µM*,?,?,-14%,i
CCN(c1ccccc1)S(=O)(=O)c1ccc(C(=O)Nc2ccncc2)cc1,?,25µM*,?,-24%,-11%
CNS(=O)(=O)c1cccc(C(=O)OCC(=O)c2cc(C)n(CC3CCCO3)c2C)c1 (stereo not given),?,12%,13µM*,-16%,7%
COc1ccc(-c2csc(NC(=O)c3ccc(N4C(=O)CCC4=O)cc3)n2)cc1,-8%,?,2%,nt,nt
CCN(c1ccccc1)S(=O)(=O)c1ccc(F)c(C(=O)Nc2ccc(C)cc2)c1,nt,0%,?,-13%,-12%
CN(C(=O)c1cccc(NC(=O)Cc2ccc(NC(=O)C3CCCN(C(=O)CCc4ccccc4)C3)cc2)c1)C1CCCC1 (stereo not given),nt,?,nt,?,16µM*
C/C(=N/NC(=O)c1cccs1)c1ccc(NC(=O)COc2ccc(Cl)cc2Cl)cc1,?,4%,13µM*,-13%,i
COc1ccc(CN(CCC#N)CCC2(c3ccccc3)CC(C)N(C)CC2C)cc1OC (stereo not given),13µM*,-7%,-15%,-7%[7.34 µM],-4%[7.34 µM]
O=C(CNC(=O)C1CCCCC1)OCCOc1ccccc1,nt,nt,nt,4%,-21%
Cn1c(N)c(C(=O)COC(=O)c2ccc([N+](=O)[O-])o2)c(=O)n(C)c1=O,6%[46.1 µM],-21%,9%,?,?
SMILES,MARV entry inh,FMDV antiviral,Lassa entry inh,Vaccinia Venus,Vaccinia mCherry
COc1ccccc1Nc1c2c(nc3ccc(NC(=O)c4cccc(F)c4)cc13)CCCC2,?,32µM*,?,?,11µM*
COc1ccccc1CNC(=O)c1cc2c(=O)oc3ccc(C)cc3c2s1,8%[46.1 µM],4%,19%[46.1 µM],-26%,-20%
O=C(Nc1nc(-c2cccs2)cs1)c1ccc(S(=O)(=O)N2CCCCC2)cc1,-3%,16µM*,nt,?,?
Cc1cc(/C=N/NC(=O)c2ccncc2)c(C)n1-c1ccccc1,5%,39%,-13%,-28%,-4%
Cc1ccc(C(c2nnnn2Cc2cccs2)N2CCN(Cc3ccc4c(c3)OCO4)CC2)cc1 (stereo not given),?,16%,11µM*,-29%,-20%
COc1ccc(N=C2SC(C(N)=O)CC(=O)N2CCc2ccc(OC)c(OC)c2)cc1 (stereo not given),1%,-18%,-5%,-11%,nt
O=C(Nc1ccc2ccccc2c1)c1nc(S(=O)(=O)Cc2ccccc2F)ncc1Cl,nt,nt,nt,-19%,-20%
CCCN1C(=O)/C(=C/c2cc(C)n(C)c2C)SC1=Nc1ccc(OC)cc1,?,-22%,?,?,nt
CCCCN1CC(=O)N2[C@H](c3ccc(OC)cc3)[C@@H]3C(=O)N(CC)C(=O)[C@@H]3[C@]2(C)C1=O,nt,-1%,nt,-7%,i
CCOC(=O)c1ccc(NC(=S)N(CCCN2CCCCC2)Cc2ccco2)cc1,13µM*,-2%,-17%,-15%,-15%

# High-throughput results: PubChem BioAssay, National Center for Advancing Translational Sciences (NCATS)
